# Reference: PubChem BioAssay AID1030 (National Center for Advancing Translational Sciences (NCATS), 2008)
# Screen size: about 220,000 compounds; about 16,000 (7.3%) were called active. Inconclusive results (about 25%) are left out. Shown is part of a subset that was picked to be rich in actives. Where a call stands in place of a potency, no number is given. A number with no mark means an inactive call. Calls come from the whole dose curve; as a rule, active = well fitted inhibition curve with a large enough effect (not every such curve was filed as active); inconclusive = small, poorly fitted or top-dose-only effect, or another doubt; inactive = no such curve, though single readings can be large or run the other way.
# Biological target: Aldehyde dehydrogenase 1A1 (Homo sapiens) (UniProt P00352)
# Assay: qHTS Assay for Inhibitors of Aldehyde Dehydrogenase 1 (ALDH1A1)
# Conditions: Purified ALDH1A1, NADH fluorescence, propionaldehyde substrate; series mostly up to 75.3 µM
# Potency is the fitted concentration of half-maximal effect.
# Sequence of Aldehyde dehydrogenase 1A1 (Homo sapiens) (P00352 whole entry, looked up): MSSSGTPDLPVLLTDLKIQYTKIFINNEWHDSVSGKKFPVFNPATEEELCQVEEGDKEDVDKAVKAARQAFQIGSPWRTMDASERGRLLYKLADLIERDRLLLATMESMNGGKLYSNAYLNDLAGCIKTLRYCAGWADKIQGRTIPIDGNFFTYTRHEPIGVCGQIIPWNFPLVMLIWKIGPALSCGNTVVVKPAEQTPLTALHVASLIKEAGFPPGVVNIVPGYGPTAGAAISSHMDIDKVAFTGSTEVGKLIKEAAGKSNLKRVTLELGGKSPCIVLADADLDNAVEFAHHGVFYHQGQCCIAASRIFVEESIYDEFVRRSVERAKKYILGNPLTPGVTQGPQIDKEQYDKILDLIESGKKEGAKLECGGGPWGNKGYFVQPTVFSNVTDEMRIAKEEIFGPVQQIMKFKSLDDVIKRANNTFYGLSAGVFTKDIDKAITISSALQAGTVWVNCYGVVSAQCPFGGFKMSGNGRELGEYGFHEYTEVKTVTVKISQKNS
Compound,Potency,"activity, negative = inhibition"
Cc1ccc(S(=O)(=O)N2CCN(C(=O)c3cccs3)CC2)cc1,inactive,–
COc1cc(OC)cc(-c2nc(=S)n3ccsc3n2)c1,inactive,–
Nc1ncc(-c2cc3ccccc3oc2=O)s1,11.2 µM (active),–
CCN(CC)S(=O)(=O)c1ccc(OC(C)C)c(N)c1,inactive,–
Cn1c(=O)[nH]c(=O)c2c1nc(Br)n2CCCCSc1nc2ccccc2o1,inactive,–
CCOC(=O)c1sc2nc(SC)nc(-c3ccccc3)c2c1N,inactive,–
COC(=O)c1ccc(NC(=S)Nc2cccc(C)n2)cc1,inactive,–
Cc1nn(CC(=O)N/N=C/c2ccc(F)cc2)c(C)c1[N+](=O)[O-],inactive,–
CC(=O)Nc1cccc(C(=O)Nc2nc(C)cs2)c1,inactive,–
O=C(O)CS/C(=C\c1ccc(F)cc1)c1nc2ccccc2s1,inactive,–
CCOC(=O)c1c(C)nn(-c2ncccc2NC(=O)CCC(=O)O)c1C,inactive,–
COc1ccccc1C(c1nnnn1C(C)(C)C)N1CCN(Cc2ccccc2)CC1 (stereo not given),20 µM (active),–
CC(=O)Nc1ccccc1OC(C)C(=O)N1CCC(C)CC1 (stereo not given),inactive,–
N#Cc1c(-c2ccc(Cl)cc2)c2c([nH]c1=S)CCCC2,inactive,–
CCC(C(=O)OCC(=O)Nc1ccc(C(=O)Nc2ccc(OC)cc2)cc1)c1ccccc1 (stereo not given),inactive,–
Cc1ccc(NC(=O)N2CCC(c3nc4c(nnn4Cc4c(F)cccc4Cl)c(=O)[nH]3)CC2)cc1,15.8 µM (active),–
Cc1ccc(S(=O)(=O)N(C)c2ccc(OCC(=O)NC3=NCCS3)cc2)cc1,inactive,–
O=C(Nc1ccnc(-c2ccncc2)n1)c1cccs1,inactive,–
c1ccc(-c2ccccc2OCCN2CCCCC2)cc1,inactive,–
COc1ccc(CCn2nnnc2C(c2ccccc2)N2CCN(C)CC2)cc1OC (stereo not given),inactive,–
Cc1nc([N+](=O)[O-])cn1CC(=O)Nc1ccc2c(c1)OCO2,inactive,–
O=C(CCNC(=O)c1ccc([N+](=O)[O-])cc1)Nc1ccccc1N1CCOCC1,inactive,–

Compound,Potency,"activity, negative = inhibition"
C=CS(=O)c1sc(Cl)c(N2CCOCC2)c1[N+](=O)[O-] (stereo not given),2 µM (active),–
Oc1ccc(N=Nc2nccs2)c(O)c1,inactive,–
NS(=O)(=O)c1ccc(NC(=O)COC(=O)c2ccco2)cc1,inactive,–
OC(COc1cccc(OCC(O)CN2CCCC2)c1)CN1CCCC1 (stereo not given),inactive,–
S=C(NN=C1CCN(Cc2ccccc2)CC1)NC1CCCCC1,inactive,–
FC(F)(F)c1ccnc(Oc2ccc(C3=NCCS3)cc2)c1,inactive,–
CCN(CC)c1ccc(/C=N/Nc2nc(C)cc(C)n2)c(O)c1,inactive,–
Cn1cc(CCC(=O)N2CCCC(C(=O)c3ccc(C(C)(C)C)cc3)C2)cn1 (stereo not given),inactive,–
COc1ccc(CCNC(=O)CSc2nc3[nH]ncc3c(=O)n2-c2cccc(C(F)(F)F)c2)cc1OC,inactive,–
CCCOC1CCCN(Cc2cn(C)nc2-c2ccccc2F)C1 (stereo not given),inactive,–
COC(=O)COc1ccc(S(=O)(=O)N2CCOCC2)cc1,inactive,–
CS(=O)(=O)N1CCc2cc(C(=O)Nc3ccccc3)ccc21,inactive,–
COc1ccccc1OCC(=O)OCn1c(SC)nnc(C)c1=O,inactive,–
Cc1cc(C)n(-c2nnc(N3CCN(c4ccccc4)CC3)nn2)n1,inactive,–
Cc1cc(Cl)ccc1C(=O)C1CCCN(C(=O)CCN2CCCO2)C1 (stereo not given),inactive,–
N#CCCN1CCN(S(=O)(=O)c2ccc(S(=O)(=O)N3CCCC3)cc2)CC1,inactive,–
CCCC[C@@H]1C[C@H]1C(NC(=O)c1ccco1)c1ccc(C(=O)OC)cc1 (stereo not given in full),22.4 µM (active),–
COc1ccc(C(c2nnnn2C2CCCCC2)N2CCN(c3ccccc3F)CC2)cc1 (stereo not given),inactive,–
O=S(=O)(NN=C1CCCCCCC1)c1ccc(Br)cc1,11.2 µM (active),–
COc1ccc(-n2nnnc2SCC(=O)NCc2cccs2)cc1,inactive,–
Cc1ccccc1CN1C[C@@H]2C[C@@H](c3ccc4nsnc4c3)N3CCC[C@@]23C1=O,inactive,–
CS(=O)(=O)N(Cc1ccccc1Cl)c1ccc(C(=O)NCc2cccnc2)cc1,inactive,–

Compound,Potency,"activity, negative = inhibition"
Cc1ccc(Cl)cc1NC(=O)C1CCN(S(C)(=O)=O)CC1,inactive,–
CC(=O)Cc1nsc(NC(=O)c2csc3c2CCCC3)n1,inactive,–
Nc1ccccc1Sc1cc(Cl)nnc1Cl,25.1 µM (active),–
Cn1c(=O)[nH]c(=O)c2c1nc(N1CCN(CCO)CC1)n2CCSc1nc2ccccc2s1,inactive,–
Cc1ccc(NC(=O)Cn2c(=O)n(CCC(=O)NC3CCN(Cc4ccccc4)CC3)c(=O)c3ccccc32)cc1,inactive,–
CCN(C(=O)COC(=O)c1cc(S(=O)(=O)N2CCc3ccccc32)ccc1OC)C1CCS(=O)(=O)C1 (stereo not given),inactive,–
CCOC(=O)c1c(N=CN(C)C)c(C#N)c2n1CCCC2,inactive,–
O=C(CCn1c(SCC(=O)c2ccccc2)nc2ccccc2c1=O)NCc1ccc(F)cc1,inactive,–
COc1ccccc1/C=C/C=N/n1c(-c2ccc(Cl)cc2Cl)n[nH]c1=S,20 µM (active),–
CC(C)Oc1ccc(Cc2n[nH]c(=S)n2Cc2ccccc2)cc1Cl,inactive,–
O=C(/C=C/c1ccc(Cl)c([N+](=O)[O-])c1)c1cccnc1,inactive,–
CCCOC(=O)c1[nH]c2c(c1C)C(=O)CC(c1cccs1)C2 (stereo not given),inactive,–
O=C(Nc1ccccc1C(=O)N1CCCCCC1)c1ccccc1Cl,inactive,–
COc1ccc(CC(=O)N[C@@H](CCSC)c2nc3ccccc3[nH]2)cc1,8.91 µM (active),–
CCOC(=O)c1c(NC(=O)/C=C/c2ccco2)sc(C)c1C,inactive,–
O=C(NCC(=O)N(CC1CCCO1)C(C(=O)NC1CCCCC1)c1ccccc1)c1ccco1 (stereo not given),inactive,–
Cn1c2c(c(=O)n(C)c1=O)[C@@H]1c3c(ccc4ccccc34)OC[C@@H]1CO2,inactive,–
C=CC1=C2C=C(C3CC3)N(CC(C)C)C=C2C(=O)C(C)(OC(=O)c2ccco2)C1=O (stereo not given),–,-1.97% [at 13.5 µM]
CC(Oc1cccc(NC(=O)c2cccs2)c1)C(=O)c1ccccc1 (stereo not given),inactive,–
Cn1c(=O)[nH]c(=O)c2c1nc(NCCCn1ccnc1)n2Cc1cccc(Br)c1,inactive,–
COc1cc(/C=N\NC(=O)C2C(=O)NCC2c2ccccc2)cc(OC)c1O (stereo not given),inactive,–
O=C(Nc1cccnc1)c1cc2cc(Br)ccc2oc1=O,inactive,–

Compound,Potency,"activity, negative = inhibition"
CCC(=O)Nc1sc(C(=O)Nc2ccccc2)c(C)c1C(=O)OC,inactive,–
COc1ccc(NC(=O)N2CCCC(c3nc(-c4ccc(F)cc4)no3)C2)cc1 (stereo not given),inactive,–
CCC(C)CN1CCC(CO)(Cc2ccccc2Cl)CC1 (stereo not given),inactive,–
Cc1cc2oc(=O)cc(-c3ccccc3)c2c(C)c1/C=C/c1ccc(F)cc1,inactive,–
Cc1cc(C(=O)NNC(=O)CCC2CCCCC2)c(C)o1,inactive,–
CC(=O)NCCC(=O)Nc1cc(S(=O)(=O)N2CCOCC2)ccc1N1CCOCC1,inactive,–
OCC1(Cc2ccccc2C(F)(F)F)CCN(Cc2cccc3cnccc23)CC1,inactive,–
Clc1cccc(-c2nc(NCC3CCCO3)c3ccccc3n2)c1 (stereo not given),inactive,–
O=C(O)Cc1csc(-c2cccc(Oc3ccccc3)c2)n1,inactive,–
COc1ccc(Nc2nc(N)nc(CSC(=S)N3CCC(C)CC3)n2)cc1,3.16 µM (active),–
CCOc1ccc(S(=O)(=O)Nc2ccncc2)c(C)c1C,inactive,–
COc1ccc(C2C(C(=O)Nc3ccccc3OC)=C(C)Nc3nnnn32)c(OC)c1 (stereo not given),inactive,–
Oc1cc(O)c2c(c1)OC(c1ccc(O)c(O)c1)C(O)C2 (stereo not given),10 µM (active),–
Cc1nn(CC(=O)Nc2ccc3c(c2)OCO3)c(C)c1[N+](=O)[O-],inactive,–
COc1cccc2cc(/C(C)=N/NC(=O)c3ccco3)oc12,inactive,–
Cc1ccc(NC(=O)c2ccc(Oc3ncccn3)cc2)cc1,inactive,–
Cc1cccc(C)c1OCC(O)CN1CCCCC1 (stereo not given),inactive,–
CCN1C(=O)/C(=C2\SC(N3CCCCC3)=NC2=O)c2ccccc21,10 µM (active),–
O=C(Nc1ccc(Cl)cc1)c1ccsn1,inactive,–
Cc1sc2nc(CC(N)=O)[nH]c(=O)c2c1-c1ccccc1,7.08 µM (active),–
CSCC(=O)N1CCCC(C(=O)c2cc(F)ccc2F)C1 (stereo not given),10 µM (active),–
Cc1cc(=O)[nH]c(N/N=C/c2c(C)nn(-c3ccccc3Cl)c2Cl)n1,5.01 µM (active),–

Compound,Potency,"activity, negative = inhibition"
O=C(COC(=O)Cc1ccc(F)cc1)Nc1cc(S(=O)(=O)N2CCOCC2)ccc1N1CCCC1,inactive,–
O=C(O)c1n[nH]nc1-c1ccccc1,inactive,–
Cc1cccc(C)c1Nc1nnc(SCC(=O)Nc2sccc2C#N)s1,inactive,–
CN1/C(=C\C(=O)c2cccnc2Cl)C(C)(C)c2ccccc21,inactive,–
CCOc1ccc(C2c3[nH]c4ccccc4c3CCN2Cc2cn(CC)nc2C)cc1 (stereo not given),inactive,–
C1CC1Cc1noc(CN2CCN(CC3CC3)CC2)n1,inactive,–
Cc1cc(/C=C2\SC(=Nc3ccc(N4CCOCC4)cc3)N(C)C2=O)c(C)n1-c1cccnc1,inactive,–
COC(=O)CSc1nccc(-c2cccs2)n1,inactive,–
CN1CCN(CC(=O)Nc2cccc([N+](=O)[O-])c2)CC1,inactive,–
CCOC(=O)C1CCCN(C(=O)/C=C/c2ccc(OC)cc2)C1 (stereo not given),22.4 µM (active),–
CCOCCc1c(O)nc(SCC(=O)NCc2ccco2)[nH]c1=O,inactive,–
COc1ccccc1C(=O)Nc1ccc(NC(=O)c2ccco2)c(C)c1,8.91 µM (active),–
O=C(Nc1nnc(SCc2ccc(Cl)cc2Cl)s1)C1COc2ccccc2O1 (stereo not given),inactive,–
COc1ccc(C(=O)C2CCCN(C(=O)c3cc4nc(C)cc(C)n4n3)C2)cc1F (stereo not given),inactive,–
CCCCCC(=O)Nc1ccc(C(=O)N/N=C/c2ccc([N+](=O)[O-])cc2)cc1,inactive,–
CCN(C(=O)c1ccc(Br)cc1)c1ccccc1,inactive,–
CCN(C(=O)CN1CCN(Cc2ccccc2)CC1)c1c(N)n(Cc2ccccc2)c(=O)[nH]c1=O,inactive,–
Cc1ccc(S(=O)(=O)N(C)C)cc1NC(=O)/C=C/c1cccs1,0.447 µM (active),–
CCCC(=O)Nc1ccccc1N1CCN(C(=O)c2ccccc2)CC1,inactive,–
S=c1[nH]nc(-c2cccnc2)n1/N=C/C(Cl)=C\c1ccccc1,inactive,–
CN(C)c1ccc(/C=N/NC(=O)c2ccc(Cn3cc(Br)cn3)o2)cc1,17.8 µM (active),–
Cc1cc(C=O)c(C)n1-c1ccc(NC2CCCCC2)c([N+](=O)[O-])c1,5.62 µM (active),–
